Key:
Settings in all cases: concentration: 1 μM, replicates: in singlicate; n = 1
FLT1 = system: FLT1
FLT3-autoinhibited = system: FLT3-autoinhibited
FLT3 = system: FLT3
FLT4 = system: FLT4
FRK = system: FRK
FYN = system: FYN
GAK = system: GAK
GCN2(Kin.Dom.2,S808G) = system: T1, GCN2(Kin.Dom.2,S808G)
T1 construct: gene EIF2AK4

GRK1 = system: GRK1
GRK2 = system: T2, GRK2
T2 construct: gene ADRBK1
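Further: KINOMEscan kinase panel screen.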

Row | SMILES | %Inh (FLT1) [%] | %Inh (FLT3-autoinhibited) [%] | %Inh (FLT3) [%] | %Inh (FLT4) [%] | %Inh (FRK) [%] | %Inh (FYN) [%] | %Inh (GAK) [%] | %Inh (GCN2(Kin.Dom.2,S808G)) [%] | %Inh (GRK1) [%] | %Inh (GRK2) [%]
1 | CC(=O)c1c(C)c2cnc(Nc3ccn(C)n3)nc2n(C2CCCC2)c1=O | 4 | 2 | 0 | 0 | 28 | 0 | 0 | 36 | 0 | 17
2 | COc1cc2ncnc(Nc3cccc(Br)c3)c2cc1OC.Cl [GI230329] | 21 | 0 | 0 | 0 | 15 | 16 | 87 | 0 | 0 | 36
3 | CS(=O)(=O)Cc1ccc(Nc2nccc(-c3c(-c4cccc(NC(=O)C5CCCCC5)c4)nn4ncccc34)n2)cc1 [GSK350559] | 63 | 25 | 88 | 52 | 4 | 1 | 14 | 0 | 0 | 44
4 | CC(C)c1ccc(O)cc1Nc1ccnc2ccc(C(F)(F)F)cc12 [GW482059] | 21 | 9 | 1 | 10 | 9 | 20 | 0 | 0 | 0 | 14
5 | Cc1ccccc1Cn1ccn2c(=O)cc(N3CCOCC3)nc12 [GSK2269905] | 10 | 2 | 0 | 0 | 14 | 26 | 1 | 4 | 0 | 0
6 | Nc1nccc(-c2c(-c3ccc(F)cc3)ncn2C2CCN(Cc3ccccc3)CC2)n1 [SB-219980] | 0 | 18 | 0 | 0 | 10 | 0 | 12 | 1 | 27 | 36
7 | O=C(Nc1n[nH]c2nc(-c3ccco3)c(Br)cc12)C1CCN(Cc2ccccc2)C1.O=C(O)[C@H](O)[C@@H](O)C(=O)O (centres unmarked) [SB-742034] | 0 | 10 | 7 | 6 | 0 | 0 | 8 | 0 | 42 | 0
8 | Cc1ccccc1-c1cc(-c2c[nH]nc2-c2ccccn2)ccn1 [GW680061] | 6 | 0 | 0 | 11 | 13 | 18 | 11 | 25 | 7 | 0
9 | Fc1ccc(-c2nc[nH]c2-c2ccncc2)cc1 [SB-217360] | 0 | 0 | 5 | 9 | 0 | 0 | 57 | 0 | 25 | 0
10 | COc1ccc(Nc2nccc(-c3ccc(NC(=O)c4cc5cc(F)ccc5[nH]4)cc3)n2)cc1 [GSK1229496] | 4 | 0 | 0 | 9 | 0 | 0 | 0 | 0 | 3 | 9
11 | COc1cccc(CNC(=O)NC2CCN(c3ccnc(Nc4ccc(F)cc4)n3)C2)c1 (centres unmarked) [GSK1379723] | 31 | 0 | 0 | 12 | 16 | 0 | 12 | 0 | 13 | 0
12 | O=C1NC(=O)C(c2ccc(Cl)cc2)=C1Nc1cccc(Cl)c1 [SB-317651] | 0 | 11 | 0 | 0 | 0 | 0 | 0 | 2 | 11 | 0
13 | Cl.Cl.Cl.N#Cc1ccc(CCNc2nccc(-c3cccc(CN4CCNCC4)c3)n2)cc1 [GSK2137462] | 17 | 0 | 38 | 2 | 4 | 38 | 26 | 11 | 0 | 0
14 | Cn1cnc2c(N)ncnc21 [SKF-97623] | 0 | 100 | 0 | 0 | 0 | 0 | 0 | 27 | 0 | 29
15 | Cn1cncc1C(=O)NC1CCN(c2ccnc(Nc3ccc(F)cc3)n2)C1 (centres unmarked) [GSK1379717] | 12 | 1 | 0 | 99.1 | 0 | 42 | 0 | 0 | 18 | 0
16 | COc1ccc2cc(-c3nc(-c4ccccc4C(C)C)[nH]c3-c3ccncc3)ccc2c1 [SB-660566] | 19 | 4 | 0 | 22 | 8 | 12 | 40 | 4 | 0 | 0
17 | Cc1ccc(NC(=O)Nc2ccccc2F)cc1-c1ccc(C(=O)Nc2ccncc2)cc1 [GSK1398477] | 45 | 0 | 13 | 34 | 72 | 40 | 24 | 28 | 0 | 0
